Measurements from PubChem BioAssay AID720555 (National Center for Advancing Translational Sciences (NCATS), 2013).
Records with an inconclusive call do not appear. Values without a mark were called inactive. The source made the active and inactive calls. Calls come from the whole dose curve; as a rule, active = well fitted inhibition curve with a large enough effect; inconclusive = small, poorly fitted or top-dose-only effect; inactive = no such curve, though single readings can be large or run the other way.

These compounds were tested against RecQ-like DNA helicase BLM (Homo sapiens) (UniProt P54132) (assay: qHTS for Inhibitors of Bloom's syndrome helicase (BLM): Helicase DNA unwinding fluorescent orthogonal confirmatory assay for SAR). Settings: fluorescence, orthogonal confirmation; series mostly up to 55.6 µM; activity change, negative = inhibition: at the top concentration.
Chain of RecQ-like DNA helicase BLM (Homo sapiens) (P54132 whole entry, looked up): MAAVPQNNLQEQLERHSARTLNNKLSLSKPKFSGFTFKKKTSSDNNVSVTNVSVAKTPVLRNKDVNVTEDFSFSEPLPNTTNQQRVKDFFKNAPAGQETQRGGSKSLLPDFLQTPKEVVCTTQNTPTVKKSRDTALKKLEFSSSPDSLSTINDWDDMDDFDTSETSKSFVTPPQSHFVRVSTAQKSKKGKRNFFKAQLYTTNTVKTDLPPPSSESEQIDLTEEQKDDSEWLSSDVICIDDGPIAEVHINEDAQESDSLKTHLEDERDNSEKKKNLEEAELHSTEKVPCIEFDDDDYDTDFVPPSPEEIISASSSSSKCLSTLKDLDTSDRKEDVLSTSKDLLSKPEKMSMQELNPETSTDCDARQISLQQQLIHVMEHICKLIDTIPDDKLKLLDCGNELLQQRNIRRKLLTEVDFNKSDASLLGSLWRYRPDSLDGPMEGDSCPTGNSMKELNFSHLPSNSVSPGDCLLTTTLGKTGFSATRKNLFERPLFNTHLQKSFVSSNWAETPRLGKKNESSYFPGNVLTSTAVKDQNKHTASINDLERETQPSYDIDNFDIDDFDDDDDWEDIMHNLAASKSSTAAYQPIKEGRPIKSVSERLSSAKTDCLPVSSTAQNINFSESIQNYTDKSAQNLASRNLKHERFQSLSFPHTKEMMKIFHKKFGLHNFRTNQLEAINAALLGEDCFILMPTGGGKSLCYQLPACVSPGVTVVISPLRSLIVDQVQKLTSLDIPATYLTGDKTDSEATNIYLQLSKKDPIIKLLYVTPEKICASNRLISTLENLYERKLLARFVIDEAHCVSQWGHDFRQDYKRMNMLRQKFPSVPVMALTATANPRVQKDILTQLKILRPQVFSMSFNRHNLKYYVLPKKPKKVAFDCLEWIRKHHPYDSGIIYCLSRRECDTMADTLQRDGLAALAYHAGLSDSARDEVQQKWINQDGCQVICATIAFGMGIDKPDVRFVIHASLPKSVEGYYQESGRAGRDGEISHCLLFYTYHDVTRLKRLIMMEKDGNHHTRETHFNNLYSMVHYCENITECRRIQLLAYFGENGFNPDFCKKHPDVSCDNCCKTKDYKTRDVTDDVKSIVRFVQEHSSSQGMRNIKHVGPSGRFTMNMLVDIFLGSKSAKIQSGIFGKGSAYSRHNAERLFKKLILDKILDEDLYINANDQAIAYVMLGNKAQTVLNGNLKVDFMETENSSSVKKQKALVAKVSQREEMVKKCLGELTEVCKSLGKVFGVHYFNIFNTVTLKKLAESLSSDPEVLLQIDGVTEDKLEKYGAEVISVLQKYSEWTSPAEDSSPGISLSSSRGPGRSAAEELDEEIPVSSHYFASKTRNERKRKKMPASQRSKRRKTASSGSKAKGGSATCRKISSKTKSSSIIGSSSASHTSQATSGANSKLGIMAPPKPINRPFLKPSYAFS
How it was run: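 Purified BLM unwound a fluorescently labelled DNA substrate at room temperature in pH 7.5 Tris buffer with 2mM ATP and 2mM MgCl2. Products were resolved on native 15% gels. Loss of single-stranded product band, normalised to no-inhibitor and no-enzyme controls, indicates inhibition.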

Row | SMILES | Potency | activity change, negative = inhibition
1 | Nc1cc(NC(=O)Nc2nnc(-c3ccncc3)s2)ccc1Cl | 11.2 µM (active) | –
2 | O=C(Nc1ccc(-c2nc3ccccc3[nH]2)cc1)Nc1ccc2c(c1)OCCO2 | – | -0.67%
3 | O=C(Nc1ccc(N2CCOCC2)c(F)c1)Nc1nnc(-c2ccncc2)s1 | – | -0.865% [at 53.6 µM]
4 | O=C(Nc1ccc(Br)c(Br)c1)Nc1cccc(-c2ccncc2)n1 | 0.891 µM (active) | –
5 | O=C(Nc1ccc(F)c(F)c1)Nc1nnc(-c2ccncc2)s1 | 8.91 µM (active) | –
6 | O=C(Nc1ccc2ccccc2c1)Nc1nnc(C2CCCCC2)s1 | – | 10.8%
7 | N#Cc1cc(NC(=O)Nc2cccc(-c3ccncc3)n2)ccc1Cl | 0.631 µM (active) | –
8 | O=C(Nc1ccc(F)nc1)Nc1nnc(-c2ccncc2)s1 | 22.4 µM (active) | –
9 | Cc1cc(NC(=O)Nc2nnc(-c3ccncc3)s2)ccc1Br | 12.6 µM (active) | –
10 | O=C(Nc1ccc(F)c(C(F)(F)F)c1)Nc1cccc(-c2ccncc2)n1 | 4.47 µM (active) | –
11 | O=C(Nc1ccc(Br)c(Br)c1)Nc1nnc(-c2cccnc2)s1 | 3.55 µM (active) | –
12 | Cc1cc(NC(=O)Nc2nnc(-c3ccncc3)s2)ccc1F | 15.8 µM (active) | –
13 | O=C(Nc1ccc2ccccc2c1)Nc1nnc(-c2ccc(F)cc2)s1 | – | -1.89%
14 | O=C(Nc1ccc(Cl)c(Cl)c1)Nc1nnc(-c2cccnc2)s1 | 3.55 µM (active) | –
15 | O=C(Nc1ccc2sccc2c1)Nc1nnc(-c2ccncc2)s1 | 10 µM (active) | –
16 | O=C(Nc1ccc(-n2ccnc2)c(F)c1)Nc1nnc(-c2ccncc2)s1 | 10 µM (active) | –
17 | O=C(Nc1ccc(Cl)c([N+](=O)[O-])c1)Nc1nnc(-c2ccc(F)cc2)s1 | 2.24 µM (active) | –
18 | COc1ccccc1CNC(=O)Nc1nnc(-c2ccncc2)s1 | – | 0.3%

Row | SMILES | Potency | activity change, negative = inhibition
19 | Cc1ccc(-c2nnc(NC(=O)Nc3ccc4ccccc4c3)s2)cc1 | – | -1.64%
20 | O=C(Nc1ccc(F)c(C(F)(F)F)c1)Nc1nnc(C2CCCCC2)s1 | – | 5.75%
21 | O=c1c(Nc2ccc(Br)c(Br)c2)c(Nc2nnc(-c3ccncc3)s2)c1=O | 6.31 µM (active) | –
22 | CC(C)(C)NC(=O)Nc1nnc(-c2ccncc2)s1 | – | 5.44%
23 | O=C(Nc1ccc(-n2cncn2)c(F)c1)Nc1nnc(-c2ccncc2)s1 | 14.1 µM (active) | –
24 | Cc1cc(NC(=O)Nc2nnc(-c3ccncc3)s2)ccc1C#N | 3.16 µM (active) | –
25 | O=C(Nc1ccc(F)c(C(F)(F)F)c1)Nc1nnc(-c2cccnc2)s1 | 3.55 µM (active) | –
26 | O=C(Nc1ccccc1)Nc1nnc(-c2ccncc2)s1 | – | 1.11%
27 | O=C(Nc1ccc(Cl)c(Cl)c1)N1CCN(c2ccncc2)CC1 | – | 6% [at 53.6 µM]
28 | O=C(Nc1ccc2ccccc2c1)Nc1nnc(-c2ccc(O)cc2)s1 | – | 2.72%
29 | O=C(Nc1cccc(C(F)(F)F)c1)Nc1nnc(-c2ccncc2)s1 | 14.1 µM (active) | –
30 | O=C(Nc1ccc(Cl)c(Cl)c1)Nc1nnc(NC2CCNCC2)s1 | – | 80.4%
31 | O=C(Nc1ccc(Cl)c(C(F)(F)F)c1)Nc1nnc(-c2ccncc2)s1 | 7.08 µM (active) | –
32 | O=C(Nc1ccc(Cl)c(Cl)c1)Nc1nnc(N2CCNCC2)s1 | – | 10.7%
33 | Cc1cc(NC(=O)Nc2nnc(-c3cccnc3)s2)ccc1F | 25.1 µM (active) | –
34 | O=C(Nc1ccc2ccccc2c1)Nc1nnc(-c2ccncc2)s1 | 10 µM (active) | –
35 | O=C(Nc1ccc(N2CCOCC2)c(C(F)(F)F)c1)Nc1nnc(-c2ccncc2)s1 | 28.2 µM (active) | –
